# In PubChem BioAssay AID881 (National Center for Advancing Translational Sciences (NCATS), 2007):
# In all, about 110,000 compounds went through this assay and about 610 (0.55%) were called active. Roughly 3% stayed inconclusive and do not appear here. What follows is part of a selection rich in actives, with near analogues and random picks from the rest. A call without a number means that no potency is given here. Values without a mark were called inactive. Calls come from the whole dose curve; as a rule, active = well fitted inhibition curve with a large enough effect; inconclusive = small, poorly fitted or top-dose-only effect; inactive = no such curve, though single readings can be large or run the other way.
# Target: Polyunsaturated fatty acid lipoxygenase ALOX15B (Homo sapiens) (UniProt O15296)
# Sequence (O15296 whole entry, looked up): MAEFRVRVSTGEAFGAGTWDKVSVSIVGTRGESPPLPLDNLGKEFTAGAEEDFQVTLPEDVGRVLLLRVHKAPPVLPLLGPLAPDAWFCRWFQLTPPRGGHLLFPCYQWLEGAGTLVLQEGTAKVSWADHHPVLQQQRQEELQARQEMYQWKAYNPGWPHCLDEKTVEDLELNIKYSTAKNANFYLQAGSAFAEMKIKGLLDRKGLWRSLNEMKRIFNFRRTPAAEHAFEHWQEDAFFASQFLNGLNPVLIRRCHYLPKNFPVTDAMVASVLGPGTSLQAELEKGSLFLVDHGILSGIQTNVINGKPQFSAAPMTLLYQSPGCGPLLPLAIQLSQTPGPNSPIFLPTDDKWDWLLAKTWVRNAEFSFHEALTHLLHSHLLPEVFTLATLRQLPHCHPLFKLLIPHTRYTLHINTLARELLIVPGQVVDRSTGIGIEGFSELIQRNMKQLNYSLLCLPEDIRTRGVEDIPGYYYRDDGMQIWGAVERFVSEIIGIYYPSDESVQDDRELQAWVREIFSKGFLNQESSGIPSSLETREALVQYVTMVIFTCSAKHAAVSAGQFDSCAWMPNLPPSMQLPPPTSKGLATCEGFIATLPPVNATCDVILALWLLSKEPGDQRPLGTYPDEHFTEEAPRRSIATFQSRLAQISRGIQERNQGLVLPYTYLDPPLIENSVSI
# Test: qHTS Assay for Inhibitors of 15-hLO-2 (15-human lipoxygenase 2); note: nearly all actives have a fitted effect of over 60% in size
# Details: purified 15hLO-2, xylenol orange hydroperoxide absorbance; series mostly up to 57.1 µM
# Description: Assay Overview: NIH Molecular Libraries Screening Centers Network [MLSCN] NIH Chemical Genomics Center [NCGC] MLSCN Grant: MH081283-01A1 PI Name: Holman, T.R., University of California, Santa Cruz Human lipoxygenase 15hLO-2 is a member of the closely related lipoxygenase family of enzymes which catalyze the site-specific oxidation of arachidonic acid to various hormone precursor molecules and as such is a candidate for drug development in a variety of disease areas, such as cancer and inflammation. Inhibition of 15hLO-2 activity was screened by utilizing arachidonic acid as a substrate. The extent of hydroperoxide product formation was measured by a secondary chromogenic reaction in which xylenol orange (XO, Sigma-Aldrich, cat. number 39,818-7) reacts with the ferric ions produced from the reaction between the hydroperoxide and ferrous ions. The Fe(III)-XO complex is characterized with red-shifted absorbance at 560 nm. A purified preparation of human 15hLO-2 was supplied by Professor Ted Holman, University of California, Santa Cruz.
# Assay Protocol: Buffer: 25 mM Hepes pH 7.5, 0.01% Triton X-100. Reagents/Controls: Buffer in columns 3 and 4 as negative control (no enzyme). Substrate solution: 45 uM arachidonic acid (Sigma-Aldrich, St. Louis, MO) final concentration dispensed throughout the plate. Enzyme: 50 nM 15hLO-2 final concentration in columns 1, 2, 5-48. Column 1 is neutral (100% activity). Column 2 contained pin-transferred titration of NDGA (nordihidroguaiaretic acid, Sigma-Aldrich, N 5023, top concentration 10 mM in DMSO, then 1:2 dilution in duplicate). (Dilution factor: 23 nL into 4 uL.) Chromogenic detection reagent (divalent iron/xylenol orange, Fe-XO): 200 uM xylenol orange plus 300 uM ferrous ammonium sulfate prepared freshly in 50 mM sulfuric acid. Assay Steps: Three uL of enzyme were dispensed to 1536-well Greiner black clear bottom plates. Compounds and controls (23 nL) were transferred via Kalypsys PinTool. The plates were incubated for 15 min at room temperature, and then 1 uL of substrate solution was added to start the reaction. After room temperature incubation for 90 minutes, 4 uL of Fe-XO solution was added to each well followed by a short spin (1000 rpm, 15 sec) and the plates were then incubated for 30 min. The absorbance at 405 and 573 nm were measured using ViewLux (Perkin-Elmer) High-throughput CCD imager and absorbance protocol settings. The 573-to-405 absorbance ratio was used to compute reaction progress.
# Potency is the fitted concentration of half-maximal effect.
Compound,"activity change, negative = inhibition",Potency
Cc1ccc(CNC(=O)CCNS(=O)(=O)c2cccc3nonc23)cc1,inactive,
Cc1cnc(NC(=O)CSc2nnc(C)s2)s1,inactive,
Oc1cc2c(cc1O)CN(C(=S)NCCc1ccc(Cl)cc1)CCC2,,12.6 µM (active)
O=C(Nc1nnc(C2CC2)s1)c1ccccn1,inactive,
C#CCN(N(C)c1ncc(C(F)(F)F)cc1Cl)S(=O)(=O)c1ccc2ccccc2c1,inactive,
COc1ccc(C)cc1NC(=O)CCS(=O)(=O)c1cccc2nonc12,inactive,
CCOC(=O)C1=C(C)c2ccccc2OC1C(=O)OCC (centres undefined),-11.3% [at 0.0915 µM],
CCOCCCNC(=O)C(NC(=O)c1ccc(=O)[nH]c1)c1ccc(C)cc1 (centres undefined),inactive,
CC1=C(C/C=C(\C)CCCC(C)CCCC(C)CCCC(C)C)C(=O)c2ccccc2C1=O (centres undefined),-19.6% [at 0.0915 µM],
CCOC(=O)C1C/C(=C\C(C)=O)c2cccc(C(F)(F)F)c2O1 (centres undefined),4.83% [at 0.0915 µM],
O=C1CCC[C@@H]2CC(N3CCCCC3)C[C@@H]3CCN1[C@H]23 (some centres undefined),-0.97% [at 0.0915 µM],
COc1ccc(CN2CCCCC2C)cc1OC (centres undefined),inactive,
CC(=O)c1cccc(NC(=O)C2CCCN2S(=O)(=O)c2cccc3nsnc23)c1 (centres undefined),inactive,
CCn1c(O)c2ccc(C(=O)N=NC(=O)c3cccnc3)cc2c1O,inactive,
O=C1OCCN1C(=O)[C@H]1[C@H](c2ccccc2)C(c2ccc(F)cc2)=NN1c1ccccc1,-26.1% [at 0.0915 µM],
O=S(=O)(c1ccc(Br)cc1)c1nc(-c2ccccc2)oc1NCc1cccnc1,inactive,
Cc1nnc(NC(=O)CSc2nc(C3CCCCC3)nc3ccccc23)s1,inactive,
O=C(NCc1ccco1)c1ccc(Cn2c(=O)c3sccc3n(Cc3ccc(F)cc3)c2=O)cc1,inactive,
C/C=C1\C2C=C(C)CC1(N)c1ccc(=O)[nH]c1C2 (centres undefined),-9.9% [at 0.0915 µM],
CCCCCCSc1nsc(N)n1,inactive,

Compound,"activity change, negative = inhibition",Potency
COC(=O)C1C(=O)NCC1c1ccc(OC)cc1 (centres undefined),inactive,
COc1ccc(OC(C)C(=O)Nc2cccnc2)cc1 (centres undefined),inactive,
COc1ccc(-c2nnc(SC(=O)N3c4ccccc4Sc4ccccc43)o2)cc1,,10 µM (active)
COc1ccc(-c2nnc(SC(C)C#N)o2)cc1 (centres undefined),inactive,
CC(C)CCNC(=O)CC1C(=O)N(Cc2ccccc2)C(C)c2nc3ccccc3n21 (centres undefined),inactive,
CCCCNCc1ccc(SC)cc1,inactive,
Cc1cc2cc(CNC(=O)c3cccs3)ccc2[nH]1,inactive,
CC1CCN(c2ccc(S(=O)(=O)Nc3cc(C(=O)O)cc(C(=O)O)c3)cc2[N+](=O)[O-])CC1,inactive,
CCCn1c(C(Cc2ccccc2)NC(=O)COC)nc2ccccc21 (centres undefined),inactive,
O=C(O)c1cc2ccccc2c(=O)s1,inactive,
CC(=O)c1ccc2c(ccc3ccccc32)c1,inactive,
COc1ccc(C(=O)NNC(=O)c2cnccn2)cc1[N+](=O)[O-],inactive,
CC(=O)N1CCN(c2ccc(NCc3ccc(C(C)C)cc3)cc2)CC1,,12.6 µM (active)
COc1ccc(-c2c(C)cc3oc(=O)cc(-c4ccccc4)c3c2C)cc1F,-14% [at 0.0915 µM],
CCn1c(-c2ccoc2C)n[nH]c1=S,inactive,
CCOC(=O)C1=C(C(=O)OCC)C(C(=O)OCC)N(S(=O)(=O)C(F)(F)F)c2ccccc21 (centres undefined),7.83% [at 0.0915 µM],
COc1ccc(-c2cc3nc(C)c(CCC(=O)NC(C)CCc4ccco4)c(C)n3n2)c(OC)c1 (centres undefined),inactive,
O=c1[nH]c(-c2ccccc2)c(-c2ccccc2)[nH]1,inactive,
COc1cccc(OC)c1C(=O)Nc1ccc(N2CCCCC2)cc1,inactive,
COc1cc(OC)c2c(-c3cccc(-c4cccc(N)c4)c3)cc(=O)oc2c1,3.54% [at 0.0915 µM],

Compound,"activity change, negative = inhibition",Potency
Cc1ccccc1-c1ccc(C(=O)O)s1,-3.34% [at 0.0915 µM],
O=C(CSCc1ccc(Cl)cc1)N1CCCCC1,inactive,
C=CCNC(=S)N/N=C/c1ccc(OCc2ccccc2)cc1,inactive,
Cc1ccnc(-n2sc3ccccc3c2=O)n1,,7.94 µM (active)
COC(=O)CSc1nnc(-c2cccnc2)o1,inactive,
Cn1nc(-c2ccccc2)c(-c2nc(-c3ccc(Cl)cc3)no2)c1Cl,inactive,
O=C1CSC2=NCN(c3ccccc3)CN12,inactive,
O=c1cc(-c2ccc(O)c(O)c2)oc2cccc(O)c12,,12.6 µM (active)
c1cnc(Nc2nc(-c3ccc4ccccc4c3)cs2)nc1,inactive,
O=S1(=O)CCN(Cc2ccccc2Cl)CC1,inactive,
Cn1c(SCC(=O)NC2CCCCC2)nnc1-c1cc2ccccc2o1,inactive,
C=CC1(C)CC(=O)C2(O)C(C)(O1)C(OC(C)=O)C(O)C1C(C)(C)CCC(O)C12C (centres undefined),1.16% [at 0.0915 µM],
CCCc1cc(=O)[nH]c(SCC(=O)c2cc(C)n(CCC)c2C)n1,inactive,
CCN(CC)CCn1c(=S)[nH]c2ncccc2c1=O,inactive,
CCOC(=O)N1CCC(Nc2c(NCCCN3CCN(CC)CC3)c(=O)c2=O)CC1,inactive,
COc1cc(C(=O)N2CCOCC2)cc(OC)c1OC,5.48% [at 0.0915 µM],
COC(=O)CNC(=O)c1ccccc1F,inactive,
Cc1ccc(-c2cc(=O)c3ccc(Cl)cc3[nH]2)cc1,-2.63% [at 0.0915 µM],
COc1ccc(SCc2noc(C(=O)NCC3CCCO3)c2C(=O)O)cc1 (centres undefined),inactive,
